The values below come from PubChem BioAssay AID1662 (Broad Institute, 2009).

The whole screen tested about 300,000 compounds, of which about 4,000 (1.3%) were called active. The sample holds actives, similar compounds and a random draw of the others, so the mix is not that of the screen.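 Rule for the calls: active = mean replicate score, as percent of positive control median, at least 50; inconclusive = mean below 50 but one replicate at or above 50; inactive = mean and every replicate below 50.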

The experiment in a line: kanamycin survival loss of SKKanGAS strain – BacTiter-Glo luminescence, streptokinase expression inhibitor project, primary screen (AID 1662).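 Note: strain carries kanamycin resistance gene driven by streptokinase promoter and grows in 40 µg/ml kanamycin; loss of luminescence reflects streptokinase promoter inhibition or plain growth inhibition; 0% = median of DMSO wells and 100% = positive control at its reference dose.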 The conditions noted are these: S. pyogenes SKKanGAS, kanamycin growth, 6 h, at 7.5 µM, hits give high values.
Take `CC(=O)c1ccc(N2CCN(C(=O)CCNC(=O)Cn3ccc4ccccc4c3=O)CC2)cc1`: the inhibition was 0.0785% (inactive).

As for `CCOCCCNC(=O)c1ccc(CS(=O)(=O)c2cccc(C(F)(F)F)c2)o1`, the inhibition was -1.72% (inactive).

Take `CN1CCN(c2cc3c(cc2F)c(=O)c(C(=O)O)cn3CCF)CC1`: the inhibition was 66.8% (active).

Regarding `O=C(Nc1ccccc1Cl)/C(Cl)=C(\Cl)S(=O)c1ccccc1` (centres undefined), the inhibition was 75.1% (active).

For `Cc1ccc(Cl)cc1N1CCN(C(=O)c2cccc3c(=O)c(C)c(-c4ccccc4)oc23)CC1`, the inhibition was 52.6% (active).

`Cc1ccc(OCc2nnc(SC3CCc4ccccc4C3=O)n2C)cc1` (centres undefined): the inhibition is 1.05% (inactive).

Take `N=c1c2c(-c3ccccc3)c(-c3ccccc3)oc2ncn1Cc1ccco1`: the inhibition is 63.5% (active).

Turning to `COc1ccc2c(c1)CC[C@@H]1[C@@H]2CC[C@]2(C)C(=O)CC[C@@H]12`, the inhibition is -7.32% (inactive).

In the case of `Cc1cccc(C(=O)NC(=S)N(C)C2CCCCC2)c1`, the inhibition was 55.3% (active).

In the case of `O=C(Cc1ccc(S(=O)(=O)N2CCOCC2)s1)NCCOc1ccccc1F`, the inhibition was 2.98% (inactive).

In the case of `CC(C)CCNC(=O)CCNS(=O)(=O)c1ccc(Cl)cc1`, the inhibition is -4.22% (inactive).

Turning to `Cn1c(SCC(=O)Nc2ccc(Cl)cc2)nc(O)cc1=O`, the inhibition was 112% (active).

Regarding `COc1ccc(CCNC(=O)C(=O)NCC2OCCN2S(=O)(=O)c2cccs2)cc1OC` (centres undefined), the inhibition is -1.24% (inactive).

On to `Nc1c(Cl)cc(-c2csc(N3CCCC3c3nc4cc(Cl)c(Cl)cc4n3CCOCCO)n2)cc1Cl` (centres undefined), for which the inhibition was 62.1% (active).

Consider `Oc1cccc(/C=N/Nc2ccc(Cl)nn2)c1O`, for which the inhibition is -9.25% (inactive).

As for `COCC1CCN(C(=O)C2CCC(=O)N(CC3CCCCC3)C2)CC1` (centres undefined), the inhibition was -1.21% (inactive).

As to `COc1ccc(-c2oc3ncn(Cc4ccco4)c(=N)c3c2-c2ccc(OC)cc2)cc1`, the inhibition was 55% (active).

For the molecule `CCOc1ccc2nc(NC(=O)CSc3nc4c(c(=O)n(C)c(=O)n4C)n3CC)sc2c1`, the inhibition was 4.34% (inactive).

Turning to `Cc1nc(NNC(=O)c2ccccc2)cc(-c2ccccc2)n1`, the inhibition is -2.12% (inactive).

`COc1ccc(/C=N/Nc2cc(N3CCOCC3)nc(C)n2)c(OC)c1`: the inhibition was 14.3% (inactive).

`O=[N+]([O-])c1ccc(NCCCO)c(C(F)(F)F)c1`: the inhibition is 0.29% (inactive).

Regarding `O=C1c2ccccc2-c2ncnc3c(N4CCOCC4)cc(N4CCOCC4)c1c23`, the inhibition was 13.7% (inactive).

As to `CCOc1ccc(C(=O)NC(=S)Nc2ccc(NC(=O)C(C)C)cc2)cc1[N+](=O)[O-]`, the inhibition was 19.7% (inactive).

Regarding `Nc1nc(NC(=O)/C=C/c2ccccc2)nn1-c1ccccc1`, the inhibition is -11.5% (inactive).

Take `CN(CCc1ccccn1)C(=O)c1ccc(OC2CCN(Cc3ccccn3)CC2)cc1`: the inhibition is 15.2% (inactive).

On to `O=C(CSc1nc(O)c(Cc2ccccc2)c(=O)[nH]1)Nc1nc2c(s1)CCCC2`, for which the inhibition is 28.8% (inactive).

As for `CCCCSc1nc2c(c(=O)n1CC)SC(C)C2` (centres undefined), the inhibition was -4.67% (inactive).

With `CCCCC(=O)NNC(=S)NC(=O)C(c1ccccc1)c1ccccc1`, the inhibition was 85.9% (active).

For the molecule `COc1ccc(NC(=O)CN(C)C(=O)/C=C/c2cn(Cc3ccccc3)nc2-c2cccnc2)cc1`, the inhibition is 18.3% (inactive).

Take `Cc1cc(Cl)c2oc(C(=O)N(C)C(C)c3ccccn3)c(C)c2c1` (centres undefined): the inhibition was 8.03% (inactive).

Take `Cc1ccc2nc(-c3ccncc3)cc(C(=O)Nc3ccncc3)c2c1`: the inhibition was 1.9% (inactive).

As for `N#Cc1c(-c2ccccc2)nc(SCc2cccc(C(F)(F)F)c2)[nH]c1=O`, the inhibition was 67.4% (active).

As to `Cc1cc(C(=O)OCC(=O)NCc2ccco2)c(C)n1-c1ccccc1`, the inhibition was 2.24% (inactive).

Turning to `Cc1cc(C(=O)N2CCC(C(=O)O)CC2)c(C(F)(F)F)o1`, the inhibition was -3.49% (inactive).

For the molecule `O=C(CSc1ccc(-c2ccc(Br)cc2)nn1)NCC1CCCO1` (centres undefined), the inhibition is -6.3% (inactive).

As to `COc1ccc(N2CCN(C(C)=C3C(=O)c4ccccc4C3=O)CC2)cc1`, the inhibition was 0.489% (inactive).

On to `COc1ccccc1Oc1nc(-c2cccnc2)nc2ccccc12`, for which the inhibition was 5.74% (inactive).

`CC(=O)Oc1ccc(-c2cccc(C(=O)N3CCCCC3)c2)cc1`: the inhibition was -5.29% (inactive).

Turning to `Cc1nc(Cl)cc(N/N=C/c2ccccc2)n1`, the inhibition was -4.1% (inactive).

With `O=C(/C=C/c1cccc([N+](=O)[O-])c1)N1CCN(Cc2ccccc2)CC1`, the inhibition was 2.48% (inactive).

For the molecule `CCOC(=O)C1(CCOc2ccccc2)CCN(Cc2cc(OC)cc(OC)c2)CC1`, the inhibition was -5.86% (inactive).

Take `Cn1nnc(NC(=S)NC(=O)c2ccccc2)n1`: the inhibition is -0.537% (inactive).

Turning to `Cc1nnc(SCC(=O)NC2CCCC2)s1`, the inhibition was -0.971% (inactive).

In the case of `COc1ccccc1-c1nnc(NC(=O)c2ccc3ncsc3c2)o1`, the inhibition is 20% (inactive).

Consider `COc1ccc(S(=O)(=O)N2CCCCC2)cc1NC(=O)c1cc([N+](=O)[O-])ccc1N1CCOCC1`, for which the inhibition was 12.2% (inactive).

With `CC1(C)S[C@@H]2[C@H](N=CN3CCCCCC3)C(=O)N2[C@H]1C(=O)O`, the inhibition is -7.68% (inactive).

On to `CC1CN(S(=O)(=O)c2cccc(C(F)(F)F)c2)CN1C(=O)N1CCOCC1` (centres undefined), for which the inhibition is 0.316% (inactive).

As for `O=c1c([N+](=O)[O-])cc(C(F)(F)F)cn1Cc1cccc(Cl)c1`, the inhibition is -8.03% (inactive).

For the molecule `C=C(C)COc1ccc(-c2n[nH]c(C)c2-c2ccccc2OC)c(O)c1`, the inhibition was 10.6% (inactive).

Consider `CCOc1ccccc1Nc1ccc2nonc2c1[N+](=O)[O-]`, for which the inhibition is -0.208% (inactive).

For the molecule `O=C(NCCN1CCOCC1)c1cc(-c2cccs2)nc2ccccc12`, the inhibition is -10.4% (inactive).

As to `Oc1ccc(N=Nc2nccs2)c(O)c1`, the inhibition was 3.07% (inactive).

As to `O=S(=O)(c1cccc(C(F)(F)F)c1)N1CCN(c2cnccn2)CC1`, the inhibition was 0.567% (inactive).

As to `O=C1Cc2ccccc2Sc2ccc(Cl)cc21`, the inhibition is 75% (active).

`Clc1ccc(-c2cc(C3CCNCC3)[nH]n2)c(Cl)c1`: the inhibition was 7.25% (inactive).

As to `CC(c1cccnc1)N(CCN(C)C)C(=O)Nc1ccc(Cl)c(Cl)c1` (centres undefined), the inhibition was -0.312% (inactive).

Turning to `CCn1cc(CCC(=O)NCc2ccc(F)cc2)c2ccccc21`, the inhibition is 0.859% (inactive).

Take `O=C(N/N=C/c1ccc([N+](=O)[O-])o1)c1cn(-c2ccccc2)nc1-c1ccc(F)cc1`: the inhibition was 85.5% (active).

Take `CC1CCc2[nH]c3ccc(C(=O)N(C)CC(=O)Nc4cccc(F)c4)cc3c2C1` (centres undefined): the inhibition is -8.76% (inactive).

Broadly, the inhibition is the change of the read-out against control, counted positive when it falls.
